Data from PubChem BioAssay AID687014 (The Scripps Research Institute Molecular Screening Center, 2013).
Values joined by “and” are separate entries in the source; they are usually repeats but may differ in a detail not shown here. Identical values can stand only once. In all, about 370,000 compounds went through this assay and about 6,800 (1.8%) were called active. Shown is part of a subset that was picked to be rich in actives. A number with no mark means an inactive call.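 The calls were made as follows: active = activation above a cutoff set at the mean of all screened compounds plus 3 SD (cut at about 10% in these data); inactive = the rest.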

These molecules were tested on Nuclear hormone receptor DAF-12 (Heterodera glycines), GAL4 fusion (assay: hgDAF-12 GAL4 fusion reporter activation – cell-based, luminescence, HEK293, UAS-luciferase, primary screen (AID 687014;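 also: 0% = DMSO wells and 100% = sodium butyrate wells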)). Settings: HEK293 GAL4-hgDAF12 UAS-luciferase reporter, agonist luminescence; at 6.8 µM; hits give high values; normalized to butyrate control.
For `C=CCN1C(=O)N(Cc2ccccc2)c2ccccc2S1(=O)=O`, the activation was -2.37%.
For `CCOC(=O)[C@]12CCCCC/C=C\1N(Cc1ccc(OC)cc1)C(=O)[C@H]2CC(=O)NCCCN1CCCC1=O`, the activation was 3.26%.
`O=C(O)c1c(NC(=O)N2CCCC2)sc2c1CCCC2` was tested, and the activation was 0.58%.
With `Cc1c[nH]c2cccc(-c3ccc(Cl)cc3)c12` the activation was 5.56%.
`CC1(C)OC(=O)C2=C(CC(CCc3ccccc3)OC2c2ccc(Cl)cc2)O1` (configuration not stated) showed an activation of 3.41%.
`O=C1CC(c2ccc3c(c2)OCO3)N=C2N(CC3CC3)C/C(=C/c3ccccc3)N12` (configuration not stated) showed an activation of -2.7%.
`O=C(NCc1ccccc1)[C@@H]1CCCN1C(=O)[C@@H](NS(=O)(=O)c1ccc(F)cc1F)C1CCCCC1` gave an activation of -0.9%.
In the case of `CC(=O)O[C@@]1(C(C)=O)CCC2[C@H]3C=C(C)C4=CC(=O)CC[C@@]4(C)C3CC[C@]21C` (some centres not stated), the activation is reported as -4.47%.
`CC(C)CC(=O)N/C(N)=N/c1nc2ccccc2s1` gave an activation of 9.05%.
`Cc1ccc(-n2c(SCC(=O)Nc3ccc(S(=O)(=O)Nc4nccs4)cc3)nnc2-c2ccccn2)cc1` was tested, and the activation was -1.35%.
In the case of `O=C(COC(=O)c1ccco1)NCc1ccc(Cl)cc1`, the activation is reported as 10.8% (active).
In the case of `Cc1ccn(-c2cccc(-n3ccc(C)n3)n2)n1`, the activation is reported as 18.1% (active).
Molecule `CC(C)NC(=S)N1CCN(S(C)(=O)=O)CC1` has an activation of 2.81%.
`CC(C)C[C@H](NC(=O)C1CC(=O)N(c2ccc3c(c2)OCCO3)C1)C(=O)NC1CCCC1` (some centres not stated) showed an activation of -2.12%.
Work on `COc1ccc(C#CCNCc2ccc(OC)cc2OC)cc1` yielded an activation of -1.32%.
In the case of `CC(NC(=O)Nc1cccc([N+](=O)[O-])c1)c1ccc2c(c1)OCO2` (configuration not stated), the activation is reported as -1.33%.
`CCCOc1ccc(C(=O)NCCc2ccccc2)cc1` was tested, and the activation was 18.9% (active).
`Cc1nc(NC(=O)c2ccc3c(c2)OCCO3)ccc1Br` was tested, and the activation was 7.16%.
In the case of `COc1ccc(NC(=O)C2CCC(CNC(=O)[C@@H]3Cc4ccccc4CN3)CC2)cc1` (some centres not stated), the activation is reported as -1.49%.
In the case of `CCOC(=O)C1CCN(C(=O)C(C)(C)NC(=O)Nc2ccccc2Cl)CC1`, the activation is reported as 0.66%.
Molecule `CCn1c(SCCC(C)C)nnc1-c1c[nH]c2ccccc12` has an activation of -2.13%.
For `Cc1cccc(N(CC(=O)Nc2ccc(-c3nc4ccc(C)cc4s3)cc2)S(C)(=O)=O)c1`, the activation was 15% (active).
`Cc1ccc(-c2nnc(SCC(=O)Nc3ccc(Oc4ccccc4)cc3)n2Cc2ccco2)cc1` showed an activation of -0.14%.
Molecule `COc1ccc(Cn2cc(CN3[C@@H](CC(C)C)COc4cc(Br)ccc4S3(=O)=O)nn2)cc1` has an activation of 2.35%.
`COc1ccc(NC(=O)c2ccc(OC)cc2)cc1` was tested, and the activation was 14.9% (active).
`CCS(=O)(=O)n1nc(-c2ccccc2)nc1SCc1ccccc1` was tested, and the activation was 13.2% (active).
`NC(=O)c1ncn([C@@H]2O[C@H](C(=O)O)[C@@H](O)[C@H]2O)n1` gave an activation of 1.3%.
Work on `CC(=O)c1ccc(NC(=O)c2cc(-c3cccs3)on2)cc1` yielded an activation of 1.57%.
In the case of `O=C(COC(=O)CNC(=O)c1ccccc1F)NCC(F)(F)F`, the activation is reported as -2.85%.
Molecule `CCSc1nsc(NC(=O)Nc2cccc(C(C)=O)c2)n1` has an activation of 8.65%.
For `C#CCCN([C@H](C(=O)OC)C(C)C)S(=O)(=O)c1ccc(F)cc1Br`, the activation was 2.22%.
`Cc1ccc(SCCC(=O)NCc2ccccn2)cc1` gave an activation of 0.65%.
For `Clc1ccc(Nc2nc(-c3cccs3)cs2)nc1`, the activation was 19.5% (active).
`C/C(CC(=O)NC(C)(C)C)=N\NC(=O)c1ccco1` was tested, and the activation was 12.8% (active).
For `O=C(Oc1ccc([N+](=O)[O-])cc1)c1ccc2ccccc2n1`, the activation was 3.74%.
`COC(=O)[C@]1(Cc2ccccc2)NC=C(C(=O)c2ccccc2)[C@@H]1c1cccc(OC)c1` was tested, and the activation was 1.41%.
In the case of `O=C(NCCC1=CCCCC1)c1ccc(-n2cncn2)cc1`, the activation is reported as 11.6% (active).
With `COc1ccc(-n2c(SCC(=O)NC3CCCC3)nnc2-c2ccncc2)cc1` the activation was -0.49%.
In the case of `CCOc1ncccc1C(=O)Nc1ccc2c(c1)OCCO2`, the activation is reported as -3.84%.
`COc1ccc(NC(=O)CC2COc3ccccc3O2)c(OC)c1` (configuration not stated) was tested, and the activation was 1.72%.
With `Cc1ccnc(-n2sc3ccccc3c2=O)n1` the activation was 4.36%.
`COc1ccc(CSc2nnc(SCC(=O)Nc3ccccc3C(F)(F)F)s2)cc1` gave an activation of -0.44%.
`C[C@@H]1COc2cccc(N3CCCC3)c2S(=O)(=O)N1C` gave an activation of 2.34%.
`O=C(Nc1ccccn1)C1CCN(S(=O)(=O)c2ccc3c(c2)OCCO3)CC1` was tested, and the activation was 5.62%.
Molecule `Cc1cc2nc3c(=O)[nH]c(=O)nc-3n(C[C@H](O)[C@H](O)[C@H](O)CO)c2cc1C` has an activation of -2.63%.
Molecule `COc1cccc(-c2cc3nc(NCCOc4ccccc4Cl)n(C)c(=O)c3s2)c1` has an activation of 0.22%.
In the case of `Cc1ccc(NC(=O)N2c3ccccc3SC2c2ccco2)c(C)c1` (configuration not stated), the activation is reported as -2.03%.
In the case of `CCN(CC)C(=O)CC[C@H]1CC[C@]2(CCCN(Cc3ccc(Cl)cc3)C2)O1`, the activation is reported as -2.24%.
In the case of `O=c1c2c(nc3n1CCCCC3)sc1c(O)cccc12`, the activation is reported as 12.6% (active).
Molecule `O=C1Oc2ccccc2C(=O)/C1=C/c1ccccc1O` has an activation of -1.59%.
Molecule `O=C(Cc1ccccc1)Nc1ccc(C(=O)Nc2ccccc2C(=O)O)cc1` has an activation of 0.23%.
For `COc1ccc(C2CC(c3ccccc3)=NN2C(=O)CSc2nccc(=O)[nH]2)cc1` (configuration not stated), the activation was 1%.
`COc1ccc(C2COC(=O)C2=N)c(NC(=O)c2ccccc2)c1` (configuration not stated) showed an activation of 4.88%.
With `O=C(Nc1cc(Cl)cc(Cl)c1)OCCN1CCCC12CCC(c1ccccc1)CC2` (configuration not stated) the activation was -0.4%.
In the case of `O=C(CN1C(=O)c2ccccc2S1(=O)=O)N1CCc2ccccc21`, the activation is reported as -10.8%.
In the case of `Cc1ccccc1C(=O)N[C@H](C(=O)N1CCC[C@H]1C(=O)NCc1ccccc1)C(C)C`, the activation is reported as -1.35%.
Molecule `Cc1cccc(N2CCN(C(=O)c3cccc(N4C(=O)C5C6C=CC(C6)C5C4=O)c3)CC2)c1C` (configuration not stated) has an activation of -1.08%.
Work on `O=C(OCc1nnc(-c2ccccc2)o1)c1ccc2c(c1)C(=O)N(CCc1ccccc1)C2=O` yielded an activation of -0.76%.
`CN(C)CC(=O)N[C@@H]1C[C@@H]2O[C@H](CO)CC[C@@H]2O[C@@H]1CCc1ccc(C#Cc2ccccc2)cc1` was tested, and the activation was -6.4%.
`CC(=O)N1CCCN(C2=Nc3ccccc3Sc3ccccc32)CC1` was tested, and the activation was -3.68%.
For `O=C(N1CCOCC1)N1CC[C@H]2[C@H](CCCN2Cc2ccc(F)cc2)C1`, the activation was -0.84%.
`Cc1ccc(Nc2nc(-c3ccc(O)cc3O)cs2)nc1` was tested, and the activation was 11% (active).
In the case of `CCn1c(NC(=O)c2nn(C)cc2Br)nc2ccccc21`, the activation is reported as -4.58%.
`O=C(Nc1ccc(Br)cn1)c1ccc([N+](=O)[O-])cc1Cl` was tested, and the activation was 11.7% (active).
`Cc1nn(-c2ccccc2)c2c1C(c1cccc([N+](=O)[O-])c1)N(c1ccccc1)C(=O)N2` (configuration not stated) gave an activation of 2.5%.
In the case of `Cc1ccsc1C(=O)N/N=C/c1ccc([N+](=O)[O-])cc1`, the activation is reported as 13.9% (active).
With `COC(=O)C1CN(Cc2cn(Cc3ccc(F)cc3)nn2)CCS(=O)(=O)N1Cc1ccc(Cl)cc1` (configuration not stated) the activation was -1.71%.
Work on `Cc1cc(-c2ccccc2)n2nc(C)c(-c3ccccc3)c2n1` yielded an activation of 0.2%.
With `Cc1nc2cc(NC(=O)Nc3cccc(F)c3)ccc2n1C` the activation was 14.2% (active).
In the case of `Cc1ccc2nc(CN(C)C(=O)[C@@H](Cc3ccccc3)NC(=O)[C@H]3O[C@@H](n4ccc(=O)[nH]c4=O)[C@H](O)[C@@H]3O)[nH]c2c1`, the activation is reported as -0.28%.
`CCCCNc1cccc2c1S(=O)(=O)N[C@@H](C)CO2` showed an activation of 0.24%.
In the case of `COC(=O)Nc1nc2ccc(C(=O)C3CC3)cc2[nH]1`, the activation is reported as 6.35%.
Work on `CC(C)N1CCCCC(NC(=O)C(C)(C)C)C1=O` (configuration not stated) yielded an activation of 0.58%.
In the case of `CCOC(=O)c1cccc(NC(=O)CN(C)S(=O)(=O)c2ccc(-c3cocn3)s2)c1`, the activation is reported as 1.77%.
For `CN(C)c1ccnc2sc(C(=O)c3ccccc3)c(N)c12`, the activation was 21.3% (active).
Molecule `COc1ccnc(C(=O)N2CCC(Oc3cccnc3)CC2)c1` has an activation of -2.68%.
`COCc1cc(N2CCN(C(=O)OC(C)(C)C)C[C@@H]2C)ccc1N1CCN(Cc2ccccc2)[C@H](C)C1` gave an activation of 4.83%.
Work on `O=C(NCc1cccs1)C1CCCN(S(=O)(=O)c2ccc([N+](=O)[O-])cc2)C1` (configuration not stated) yielded an activation of -1.45%.
In the case of `CC(=O)c1sc(N)nc1C`, the activation is reported as 1.06% and 4.44%.
`COCC1CCCN(Cc2nc(-c3ccc4c(c3)OCO4)no2)C1` (configuration not stated) gave an activation of 6.75%.
With `CNC(=O)c1sc(Nc2ccc(OCc3ccccc3)cc2)nc1C` the activation was -1.9%.
In the case of `CCn1c2ccccc2c2cc(CC(N)=O)ccc21`, the activation is reported as -1.01%.
Molecule `O=C(Nc1ccccc1)N1CCN(Cc2nc3ccccc3c(=O)[nH]2)CC1` has an activation of 3.62%.
Work on `O=C(CSC1CC(=O)N(CCc2ccccc2)C1=O)Nc1ccc(Cl)cc1` (configuration not stated) yielded an activation of 3.22%.
For `O=C(NCCCn1ccnc1)c1cc(-c2ccccc2)on1`, the activation was 46% (active).
Work on `O=C(Nc1cccc(Cl)c1N1CCOCC1)c1ccc2c(c1)OCCO2` yielded an activation of -1.47%.
Work on `NS(=O)(=O)c1ccc2nc(NC(=O)CS(=O)(=O)c3ccc(F)cc3)sc2c1` yielded an activation of 2.11%.
In the case of `COC(=O)N/N=C/c1cn(CCCOc2ccc(C)cc2)c2ccccc12`, the activation is reported as 15% (active).
In the case of `O=C(NC(=O)c1ccccc1)Nc1ccccc1O`, the activation is reported as 13.8% (active).
`O=C(Nc1ccn(Cc2ccccc2)n1)c1n[nH]c([N+](=O)[O-])c1Cl` was tested, and the activation was 16.8% (active).
Work on `Cc1ccccc1Nc1nc(N)nc(CN2CCN(c3ccccn3)CC2)n1` yielded an activation of -1.77%.
Molecule `COc1ccc(N(CC(=O)NCc2ccc(F)cc2)C(=O)CCC(=O)Nc2nccs2)cc1` has an activation of 1.39%.
